In the library only some 17% were active in any assay of this set; here they are far more common.
HepG2 viability = kills HepG2 cells in TGF-b inhibitor counter-screen | HepG2 CAGA-GFP viability, ATP luminescence, 18 h | 410,000 compounds, 0.76% hits | Potency, µM (titrated, usually from 46.1 µM), without a hit: at the top dose activity change, negative = cytotoxicity, most hits filed as cytotoxic
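HepG2 CAGA-GFP cells (1000/well, DMEM with 1% FBS) received compound, then TGF-beta at 500 pg/mL final, and were incubated 18 hours at 37 degrees C. Viability was read by CellTiter-Glo luminescence. Media-only wells were set as complete cell-killing and DMSO as no toxicity.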
HT1080 IDH1KD tx = HT-1080 IDH1 knockdown cell toxicity (counter line); HT-1080 IDH1 knockdown viability, ATP luminescence, 48 h; Potency, µM (doses to about 46.1 µM), for inactives: at the top dose activity, negative = toxicity, usual class: cytotoxic; 360,000 compounds, 2% hits; AID 686971;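 also: 0% = DMSO wells and -100% = cell-free medium wells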
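IDH1KD HT-1080 cells, 750/well, RPMI + 5% FBS; compound pinned after 2 h settling; 48 h, 37 °C; CellTiter-Glo luminescence; % activity normalised to DMSO and no-cell wells; curves fitted, classed by r2 and efficacy.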
TGFb SMAD3 inh = inhibitors of TGF-b signaling. Potency, µM (titrated, usually from 46.1 µM), inactives show top-dose activity, negative = inhibition, usual class: inhibitors. 410,000 compounds, 1.2% hits. HepG2 CAGA-GFP TGF-b/SMAD3 reporter, GFP fluorescence, 18 h; TGF-beta stimulated, 500 pg/mL final; also: % is scaled to controls: 0 for no effect and ±100 for the full control effect; nearly all actives have a fitted effect of over 65% in size
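Cell-based qHTS in HEPG2 carrying a CAGA-GFP Smad reporter; compounds added before 500 pg/mL final TGF-beta, 18 h incubation at 37 degrees C, GFP fluorescence quantified per cell by imaging cytometry.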
HT1080-NT tox = kills 2HG-producing HT-1080-NT fibrosarcoma cells; HT-1080-NT fibrosarcoma viability, CellTiter-Glo ATP luminescence, 48 h; 360,000 compounds, 1.6% hits; Potency, µM (titrated, usually from 46.1 µM), inactives show at the highest dose activity, negative = less viability, actives largely listed as cytotoxic;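 also: NT is the 2HG producing partner of a matched IDH1 knockdown line; 0% = DMSO-treated cells and -100% = media-only wells without cells; nearly all actives have a fitted effect of over 55% in size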
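Compounds were tested in concentration-response format on HT-1080-NT cells for 48 hours at 37 degrees C. Cell viability came from CellTiter-Glo luminescence; curves were classified by r2, response magnitude and activity.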
TDP1 cell CPT = DT40-hTDP1 cell growth loss with CPT; chicken DT40 Tdp1-/-;hTDP1 cells + 20 nM CPT, ATP luminescence, 48 h; Potency, µM (top dose mostly 46.2 µM), without a hit: at the top dose activity change, negative = growth inhibition, most hits filed as inhibitors; 420,000 compounds, 12% hits; also: % is scaled to controls: 0 for no effect and ±100 for the full control effect; nearly all actives have a fitted effect of over 55% in size
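Chicken DT40 Tdp1-/- cells complemented with human TDP1, 400 cells/well, exposed to compounds plus 20 nM camptothecin for at least 48 h at 37 C; viability read as ATP content by CellTiter-Glo luminescence.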
TDP1 cell noCPT = qHTS for Inhibitors of human tyrosyl-DNA phosphodiesterase 1 (TDP1): qHTS in cells in absence of CPT; DT40 Tdp1-/- hTDP1 cells, no CPT, ATP luminescence, 48 h; Potency, µM (series often up to 46.2 µM), inactives show at the highest dose activity change, negative = growth inhibition, most hits filed as inhibitors; 420,000 compounds, 15% hits; AID 686978, 2013; also: % is scaled to controls: 0 for no effect and ±100 for the full control effect; nearly all actives have a fitted effect of over 55% in size
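Cells were dispensed at 400 per well, compounds added by pin tool, plates incubated ≥48 hr at 37 °C, then CellTiter-Glo added for 30 min at room temperature before luminescence reading. Line: DT40 Tdp1-/- complemented with hTDP1; camptothecin omitted.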
Numbers without * were called inactive; ? = inconclusive; / = not tested or not shown. Calls follow the shape of the dose curve; as a rule, active = well fitted curve in the direction sought with a large enough effect; inconclusive = small, poorly fitted or top-dose-only effect, or another doubt; inactive = no such curve, though single readings can be large; an effect the other way counts as inactive or inconclusive. Potency is read from the fitted curve at half-maximal effect.

SMILES | HepG2 viability | HT1080 IDH1KD tx | TGFb SMAD3 inh | HT1080-NT tox | TDP1 cell CPT | TDP1 cell noCPT
CC(C)c1ccc(C(C(C(=O)c2ccccc2)N2CCOCC2)N2CCOCC2)cc1 (centres undefined) | -5% | 4% | -7% | -7% | 5% | -1%
O=[N+]([O-])c1ccc(COc2ccc(CN3CCCCC3)cc2)cc1 | -34% | -3% | 11% | 0% | ? | ?
NC(=O)C1CCN(c2oc(/C=C/c3ccccc3)nc2S(=O)(=O)c2ccccc2)CC1 | 0% | 0% | -15% | -2% | -5% | ?
COC(=O)C1CCN(C(=O)CN2C(=O)c3ccccc3S2(=O)=O)CC1 | 10% | 9% | 3% | ? | ? | -3%
O=C(/C=C/c1cc(Br)ccc1O)c1ccco1 | 11µM* | 9.2µM* | ? | 9.2µM* | 6.5µM* | 2.6µM*
N#Cc1c[nH]n2c(NC3CCCC3)c(-c3ccc(Cl)cc3)nc12 | -44% | / | ? | / | ? | 16µM*
CCCNC(=O)c1ccc2nc(-c3ccccc3)c(-c3ccccc3)nc2c1 | -6% | 5% | -5% | 8% | ? | 23µM*
O=C(COc1ccccc1C(=O)Nc1ccccc1)Nc1ccc2ccccc2c1 | / | -9% | / | -18% | ? | 20µM*
CC(C)c1csc(CN2CCC(C(=O)Nc3cccc(-c4ccco4)c3)CC2)n1 | -39% | -15% | -24% | -5% | ? | 18µM*
COC(=O)C1=C(Nc2ccc(C)cc2)C=C(C)C(C(=O)OC)C1c1ccc(OC)cc1 (centres undefined) | -22% | ? | 0% | ? | 16µM* | 26µM*
CCOC(=O)c1ccc(N(C(=O)CNC(=O)c2ccco2)C(C(=O)NCC2CCCO2)c2ccc(OC)c(OC)c2)cc1 (centres undefined) | 0% | 0% | -7% | -2% | 0% | -1%
COc1ccc(C2C3=C(N=C4SCC(=O)N42)c2ccccc2CC3)cc1OC (centres undefined) | 0% | -26% | -7% | -25% | 15µM* | 15µM*
c1ccc(-c2ncc(CN3CCN(c4ccccn4)CC3)[nH]2)cc1 | -30% | 7% | -9% | -7% | -1% | -29%
CCOC(=O)c1c(NC(=O)c2ccoc2C)sc(C(=O)N(C)C)c1C | -15% | -7% | -12% | -16% | -28% | 23µM*
CCCCc1ncc(CN2CCC(n3nccc3NC(=O)c3ccccc3OC)CC2)[nH]1 | -9% | 1% | -2% | 0% | ? | 15µM*
COCc1cc(=O)[nH]c(-c2ccccc2)n1 | 14% | 5% | 7% | 0% | -1% | 19%
COc1cccc(NC(=O)/C=C\c2ccc(Cl)cc2)c1 | / | / | / | / | 30µM* | ?
CCOC(=O)c1c(C)n(-c2ccccc2)c2ccc(OC(=O)c3cccc(OC)c3OC)cc12 | -21% | / | -34% | / | -18% | -26%
COc1ccc(CC(=O)Nc2cc(S(=O)(=O)N3CCCC3)ccc2Cl)c(OC)c1 | -17% | 0% | -15% | 1% | ? | ?
Cc1ccc(-c2nnc(N3CC(C)OC(C)C3)c3ccccc23)cc1 (centres undefined) | -3% | 1% | 1% | 2% | 29µM* | 16µM*
CSc1nc2nccc(/C=C\c3ccccc3)n2n1 | -27% | ? | ? | ? | ? | 23µM*
O=C(C[n+]1ccc2ccccc2c1)Nc1cc(C(F)(F)F)ccc1Cl | -28% | -19% | 20% | -5% | 21µM* | ?
